Assay results published in the OligoGym collection.

Assays:
Assay in all cases: pooled miR-30 sensor sort-seq; sequence = guide strand
Conditions in all cases: shRNA
CDH2 = molecular target: CDH2
CDH19 = molecular target: CDH19
CDH20 = molecular target: CDH20
CDH24 = molecular target: CDH24
Further: reference of the scale not given here.

**Q.** With TTAACGTATACTGTTGCACTTT as the sequence, how does the sensor-assay potency score (higher = more potent) (CDH2) read?
**A.** -0.309

**Q.** For TTCATTGTCATTGATATCCGAA, which sensor-assay potency score (higher = more potent) (CDH19) is on record?
**A.** 0.271

**Q.** For TTGATGACAATGTCAATGGGGT, which sensor-assay potency score (higher = more potent) (CDH2) is on record?
**A.** 0.314

**Q.** How did the sensor-assay potency score (higher = more potent) (CDH2) turn out when TTTCTCGATCAAGTCCAGCTGC was run?
**A.** -0.018

**Q.** How did the sensor-assay potency score (higher = more potent) (CDH2) turn out when TTCAACTTCTGCTGACTCCTTC was run?
**A.** 0.711

**Q.** TTGTTCCAGACAACGCTCCTGG was tested. Which sensor-assay potency score (higher = more potent) (CDH19) did it give?
**A.** -0.175

**Q.** With TGTAGTAGAAATGCTGACCATT as the sequence, how does the sensor-assay potency score (higher = more potent) (CDH20) read?
**A.** -0.339

**Q.** With TTTGCTGCATATATCGATCTGG as the sequence, how does the sensor-assay potency score (higher = more potent) (CDH2) read?
**A.** 0.226

**Q.** For TGATGATGAACTCTGACTCGGG, which sensor-assay potency score (higher = more potent) (CDH20) is on record?
**A.** -0.216

**Q.** How did the sensor-assay potency score (higher = more potent) (CDH20) turn out when TTCTTTGGCTTCTCTGTCCATG was run?
**A.** -0.339

**Q.** With TTTGTTTCAAAGTCGATTGGTT as the sequence, how does the sensor-assay potency score (higher = more potent) (CDH2) read?
**A.** 0.586

**Q.** For TTTCTCAGGAAATAGAATCTGT, which sensor-assay potency score (higher = more potent) (CDH19) is on record?
**A.** 0.0652

**Q.** For TTTCTTGCTTTCAAAACTCAGG, which sensor-assay potency score (higher = more potent) (CDH20) is on record?
**A.** -0.799

**Q.** How did the sensor-assay potency score (higher = more potent) (CDH24) turn out when TAGGCTGGGTCAATGAGCGTGT was run?
**A.** -0.193

**Q.** Which sensor-assay potency score (higher = more potent) (CDH20) does the source give for TAGTATATTTCATCTCTGCATT here?
**A.** -0.967

**Q.** How did the sensor-assay potency score (higher = more potent) (CDH24) turn out when TTCGAGTCCGCAGCAGAGCAGG was run?
**A.** -1.36

**Q.** For TTCCTCAATGACAAAGAACTGG, which sensor-assay potency score (higher = more potent) (CDH24) is on record?
**A.** -0.774

**Q.** For TATCTCTTACATCATCTTCTGG, which sensor-assay potency score (higher = more potent) (CDH2) is on record?
**A.** -0.0628

**Q.** Which sensor-assay potency score (higher = more potent) (CDH20) does the source give for TTGGATAATCACTTCGTAGTAT here?
**A.** 0.305

**Q.** Which sensor-assay potency score (higher = more potent) (CDH20) does the source give for TTGAGTTGTTGGTCACATCTGG here?
**A.** 0.759

**Q.** Which sensor-assay potency score (higher = more potent) (CDH2) does the source give for TTGCTGCATATATCGATCTGGG here?
**A.** -0.846

**Q.** Which sensor-assay potency score (higher = more potent) (CDH20) does the source give for TAGTATTCTTTGGCTTCTCTGT here?
**A.** -0.859

**Q.** Which sensor-assay potency score (higher = more potent) (CDH24) does the source give for TCATCAATCACAAATACGGTGC here?
**A.** -0.0927

**Q.** For TTTTGTCTTTTACTTATCGTTT, which sensor-assay potency score (higher = more potent) (CDH2) is on record?
**A.** -0.959

**Q.** How did the sensor-assay potency score (higher = more potent) (CDH20) turn out when TTGATTGTGACAGGAACACTTC was run?
**A.** -0.452

**Q.** For TATCTGAATGAAGCTTGCCGAC, which sensor-assay potency score (higher = more potent) (CDH20) is on record?
**A.** -1.28

**Q.** For TTTCTCTTAATAGTCACTGGAG, which sensor-assay potency score (higher = more potent) (CDH2) is on record?
**A.** -0.274

**Q.** How did the sensor-assay potency score (higher = more potent) (CDH24) turn out when TAGAGAAGCAACGCTCCGGATC was run?
**A.** -0.845

**Q.** With TTGTCCTGGACAGTAAAGTTGG as the sequence, how does the sensor-assay potency score (higher = more potent) (CDH24) read?
**A.** -0.744

**Q.** With TCGTTGACATCGCTGAGCGTGA as the sequence, how does the sensor-assay potency score (higher = more potent) (CDH24) read?
**A.** -0.691

**Q.** With TTCTATGGGAACCAAGTAGGGG as the sequence, how does the sensor-assay potency score (higher = more potent) (CDH24) read?
**A.** -0.879

**Q.** With TTCATCTCTGTCCAGGGCCCGG as the sequence, how does the sensor-assay potency score (higher = more potent) (CDH24) read?
**A.** -1.68

**Q.** How did the sensor-assay potency score (higher = more potent) (CDH20) turn out when TATCATTGACATCTGAGAGGGT was run?
**A.** 0.944

**Q.** ATCCAGAACAGTGTACACCAGC was tested. Which sensor-assay potency score (higher = more potent) (CDH24) did it give?
**A.** -0.986

**Q.** Which sensor-assay potency score (higher = more potent) (CDH24) does the source give for TGGATTGTCGTTGATGTCTTGC here?
**A.** -0.503

**Q.** For TATTATCTCTTACATCATCTTC, which sensor-assay potency score (higher = more potent) (CDH2) is on record?
**A.** -0.354
